# Screening data from PubChem.
# Most compounds without a hit are left out; they make up all but 11% or so of the library.
# HCV inh: inhibitors of hepatitis C virus infection; Huh7.5.1 HCVcc-Cre infection, luciferase reporter, 44 h; Potency, µM (top dose mostly 41.8 µM), actives largely listed as inhibitors; 340,000 compounds, 3.4% hits
#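 Whole-lifecycle infectious HCVcc-Cre system; cells 1,000/well, compound then virus (~0.5 moi) added 4 h after plating, 44 h culture. Luciferase read 15 sec following 15 min substrate incubation, room temp.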
# AmpC detergent: blocks E. coli AmpC beta-lactamase in detergent assay. P00811. AmpC hydrolysis of nitrocefin, absorbance 480 nm, 0.01% Triton. Potency, µM (highest dose often 114 µM), usual class: inhibitors. 370,000 compounds, 0.041% hits. AID 485294; also: nearly all actives have a fitted effect of over 25% in size
# Target sequence (P00811 whole entry, looked up): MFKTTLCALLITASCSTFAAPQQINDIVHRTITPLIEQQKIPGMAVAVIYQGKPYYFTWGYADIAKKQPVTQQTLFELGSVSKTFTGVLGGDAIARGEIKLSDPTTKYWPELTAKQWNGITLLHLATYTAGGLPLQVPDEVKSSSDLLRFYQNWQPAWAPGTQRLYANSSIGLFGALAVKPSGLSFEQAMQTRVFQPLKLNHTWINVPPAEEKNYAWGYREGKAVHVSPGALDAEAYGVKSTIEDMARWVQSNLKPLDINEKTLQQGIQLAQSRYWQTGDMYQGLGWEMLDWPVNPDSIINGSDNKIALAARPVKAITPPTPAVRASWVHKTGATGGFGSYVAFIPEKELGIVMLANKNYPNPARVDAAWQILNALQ
#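 AmpC (5.3 nM in the dispensed reagent) in 20 mM phosphate pH 7.0 with 0.01% (detergent screen) or 0.0001% Triton X-100 was preincubated with compounds for 15 min at room temperature. Nitrocefin was then added from an 800 uM solution, and hydrolysis was followed at 480 nm.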
# AmpC no deterg: inhibitors of E. coli AmpC beta-lactamase without detergent. AmpC nitrocefin hydrolysis, absorbance 480 nm, 0.0001% Triton. Potency, µM (series often up to 57.1 µM), most hits filed as inhibitors. 330,000 compounds, 0.52% hits. AID 485341; also: nearly all actives have a fitted effect of over 20% in size
#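 AmpC (5.3 nM in the dispensed reagent) in 20 mM phosphate pH 7.0 with 0.01% (detergent screen) or 0.0001% Triton X-100 was preincubated with compounds for 15 min at room temperature. Nitrocefin was then added from an 800 uM solution, and hydrolysis was followed at 480 nm.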
# Pf growth 48h: P. falciparum growth inhibition at 48 hours (one generation) | 310,000 compounds, 5.9% hits | AID 504832 | Potency, µM (titrated, usually from 28.7 µM), most hits filed as inhibitors | P. falciparum luciferase growth in erythrocytes, 48 h
#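 Luciferase-expressing parasites in RBCs, 2% Hct / 0.1% parasitemia final; RPMI 1640 + 0.5% Albumax; 37 C, 5% CO2, one generation; luminescence read-out, lower signal = inhibition.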
# AMA1-RON2 inh: disrupts binding of P. falciparum AMA1 to RON2; AlphaScreen AMA1-biotinylated RON2 peptide binding; Potency, µM (highest dose often 58.2 µM), usual class: inhibitors; 360,000 compounds, 0.2% hits; AID 720542; also: nearly all actives have a fitted effect of over 45% in size
#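 AMA1 (3D7) with his tag at 25 nM final met compounds first, then biotinylated RON2 peptide at 25 nM; detection used donor plus acceptor beads, 10 µg/mL apiece, read by AlphaScreen after 30 min at room temperature.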
# Pf growth 96h: P. falciparum growth inhibition at 96 hours; P. falciparum luciferase reporter growth, 96 h; Potency, µM (series often up to 28.7 µM), usual class: inhibitors; 320,000 compounds, 6.9% hits; AID 504834
#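 Infected RBCs, 2% Hct / 0.05% parasitemia final; luciferase-reporter P. falciparum; cpd 96 h, 37 C, 5% CO2; luciferase detection reagent; luminescence.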
# A number is an active result; 0 = inactive; ? = inconclusive; - = not tested or not shown; [ ] = another dose, or the depositor's remark. Calls follow the shape of the dose curve; as a rule, active = well fitted curve in the direction sought with a large enough effect; inconclusive = small, poorly fitted or top-dose-only effect, or another doubt; inactive = no such curve, though single readings can be large; an effect the other way counts as inactive or inconclusive.
SMILES,HCV inh,AmpC detergent,AmpC no deterg,Pf growth 48h,AMA1-RON2 inh,Pf growth 96h
CC1CCCCN1CCCNC(=O)c1ccc2c(=O)n(CCc3ccccc3)c(=O)[nH]c2c1 (stereo unspecified),4µM,?,0,-,0,0
COc1cccc(S(=O)(=O)NCc2ccc(C(=O)N3CCN(c4ccccc4OC)CC3)cc2)c1,-,0,0,7.38µM,-,?
COc1cccc(NC(=O)COc2ccccc2)c1,0,0,0,0,0,0
CCCNC(=O)C1(CC2CC(c3ccccc3)=NO2)CCN(C(=O)C2CCCC2)CC1 (stereo unspecified),0,0,0,13µM,0,15µM
Cc1cc(C)c2nc(N3CCC(C(=O)N4CCCC4)CC3)sc2c1,0,0,0,8.3µM,0,?
CC(C)(C)C1=Nn2c(nnc2-c2ccccn2)SC1,0,0,0,-,0,8.3µM
N#CC1=C(N)Oc2c(ccc3cccnc23)C1c1cccnc1 (stereo unspecified),3.55µM,0,0,?,0,-
Cc1cc(Nc2ccc(C)c(F)c2)n2ncnc2n1,0,0,0,1.47µM,0,0
CCN1C(=O)[C@H]2[C@@H](c3ccc(-c4ccc(F)cc4)c(OC)c3)N3CCC[C@@]3(C(=O)OC)[C@H]2C1=O,3.2µM,0,0,7.4µM,0,7.4µM
CC1=NNC(=O)/C1=C\c1cn(-c2ccccc2)nc1-c1cccs1,?,0,0,?,0,8.3µM
CC1(c2ccc(Cl)cc2)NC(=O)N(CC(=O)N2CCCC2)C1=O (stereo unspecified),15.8µM,0,0,0,0,0
Cc1noc(/C=C/c2ccccc2F)c1S(=O)(=O)N1CCC(C(=O)N2CCOc3ccccc32)CC1,-,0,-,-,-,-
COc1cc(Cl)cc(/C=N\NC(=O)c2ccc3c(c2)OCO3)c1O,-,-,-,-,0,-
CC(C)CN1CCN(Cc2cccc3cccnc23)CC1CCO (stereo unspecified),0,0,0,0,0,0
CC1CC(N(C(=O)c2ccc(Cl)cc2)c2ccccc2)c2ccccc2N1C(=O)c1ccco1 (stereo unspecified),10µM,0,0,-,0,9.3µM
Cc1ccc(Cn2ccnc2SCC(=O)Nc2nc3ccccc3s2)cc1,-,0,-,-,-,-
COc1cc(N=Nc2c(O)c3ccccc3[nH]c2=O)c(OC)cc1N=Nc1ccccc1,0,0,0,3.3µM,0,2.3µM
CCOc1ccc(NC(=O)c2oc3ccccc3c2NC(=O)C(C)Oc2ccccc2)cc1 (stereo unspecified),-,0,-,-,-,-
CCOC(=O)c1[nH]ncc1CN1CCCC(C(=O)c2ccc(SC)cc2)C1 (stereo unspecified),0,0,0,?,0,?
O=C(CCC1CCCCC1)NNC(=O)c1cnccn1,0,0,0,13µM,0,?
Cc1cccc(CSc2cccc3cccnc23)c1,0,0,0,0,0,4.7µM
CCOc1ccc(CNS(=O)(=O)c2cc3c(cc2C)NC(=O)CO3)cc1,-,0,-,-,-,-
Cc1ccc(-c2nn(CC(=O)NC3CCCCC3)c3c2cnc2ccc(F)cc23)cc1C,-,0,-,-,-,-
COc1ccc(-c2cccc(NC(=O)c3ccc4c(c3)OCO4)c2)nn1,15.8µM,0,0,0,0,?
CC(C)CC(C(=O)NCCc1ccccc1)N1Cc2ccccc2C1=O (stereo unspecified),-,0,-,-,-,-
SMILES,HCV inh,AmpC detergent,AmpC no deterg,Pf growth 48h,AMA1-RON2 inh,Pf growth 96h
Cc1ccc(-c2csc3nc(=O)c(C)nn23)cc1,0,?,0,0,0,5.2µM
CC(Oc1ccc2c3c(c(=O)oc2c1)CCCC3)C(=O)NC1CC(C)(C)NC(C)(C)C1 (stereo unspecified),?,0,0,14.7µM,0,9.28µM
O=C1C(NS(=O)(=O)c2cccs2)=C(N2CCN(Cc3ccccc3)CC2)C(=O)c2ccccc21,0,0,0,?,28.2µM,?
O=C(CCN1C(=O)/C(=C\c2ccccc2)SC1=S)NNC(=O)c1cccnc1,0,0,0,0,0,0
CCOC(=O)Cc1c(C)nc2cc(C)nn2c1C,0,0,0,0,0,13.1µM
O=C1S/C(=C/c2ccccc2)C(=O)N1CC(O)Cn1c2ccccc2c2ccccc21 (stereo unspecified),0,0,16µM,0,0,?
O=C(Nc1cccc(-c2cnc3ccccc3n2)c1)c1cccc(NC(=O)c2ccco2)c1,10µM,0,0,-,0,-
COc1ccc(CNC(=O)CN2C(=O)COc3ccc(S(=O)(=O)N4CCCCCC4)cc32)cc1,-,0,-,-,-,-
CSc1ncc(Cl)c(C(=O)N(C)c2ccccc2)n1,-,0,-,-,-,-
COC(=O)c1ccc(C(=O)OC)c(NC(=O)CSc2cccc[n+]2[O-])c1,0,0,0,?,0,1.17µM
Cc1nn(Cc2ccccc2)c2sc(C(=O)NCc3cccnc3)cc12,7.94µM,?,0,?,0,?
COc1ccc(CN2C(=O)c3cccnc3C2=O)cc1S(=O)(=O)NC1CCCCC1,0,0,0,0,0,13.1µM
CCCc1nc(SCC(=O)N2CCC(C)CC2)c2c(=O)n(C)c(=O)n(C)c2n1,?,0,0,?,0,?
O=C(CCCn1c(=O)c2sccc2n(Cc2c(F)cccc2Cl)c1=O)NCc1ccccc1,-,0,-,-,-,-
COc1ccc(NC(=O)C2CCN(S(=O)(=O)c3c(C)noc3/C=C/c3cccs3)CC2)cc1Cl,-,0,-,-,-,-
CCCN(CC(=O)Nc1cc(Cl)cc(Cl)c1)CC(=O)Nc1ccc(F)c(F)c1F,?,0,0,?,0,9.28µM
Cc1ccc(-n2cnc3cc(C(=O)NCc4ccccc4Cl)ccc32)c(C)c1,-,0,-,-,-,-
O=C(NNC1=Nc2cccc3cccc1c23)c1ccc(Br)cc1,?,0,0,11.7µM,0,0
CCOC(=O)c1ccc(NC(=O)C2=C(C)C(=O)OC23CCN(C(C)=O)CC3)cc1,-,0,-,-,-,-
Cc1cc2c(s1)c(C=O)c(C(=O)NCc1ccccc1F)n2C,-,0,0,?,-,0
CCCCN(C(=O)CSc1nnc(Nc2ccc(C)c(C)c2)s1)c1c(N)n(Cc2ccccc2)c(=O)[nH]c1=O,10µM,0,?,0,0,-
CCOC(=O)C1CCC(CN(Cc2ccc(Cl)cc2)S(=O)(=O)c2ccc(F)c(C(=O)Nc3cccc(F)c3)c2)CC1 (stereo unspecified),-,0,-,-,-,-
COc1cc2ncc3c(-c4ccc(C)cc4)nn(-c4ccc(F)cc4F)c3c2cc1OC,-,0,-,-,-,-
O=C(Cn1c(=O)n(-c2cccc(Cl)c2)c(=O)c2sc3ccccc3c21)N1CCCC1,-,0,-,-,-,-
